According to PubChem BioAssay (NCATS):
Several values for one entry are separate records, joined by “and”; a condition that tells them apart may be missing. Identical values can stand only once. Results filed as inconclusive are left out. Activity calls are given as the source filed them. Unless noted, the call rests on the fitted dose curve; in most records, active means well fitted curve in the direction sought with a large enough effect; inconclusive means small, poorly fitted or top-dose-only effect, or another doubt; inactive means no such curve, though single readings can be large; an effect the other way counts as inactive or inconclusive.

Experiments:
[1] = Cell Viability - MRC5 (AID 434; calls by dose curve;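 further: potency means the concentration at half of the fitted maximal effect; cells exposed to compound for 40 hours at 37 °C; potency reflects cytotoxicity seen as loss of intracellular ATP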); conditions: MRC5 lung fibroblast viability, qHTS
In short: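 ATP luminescence read-out (CellTiter-Glo, 20 min RT) after 40 hr, 37 °C compound exposure of 1500 MRC5 cells/well. Data normalized to DMSO (basal) and 100 uM tamoxifen (100% inhibition); AC50 from standard Hill equation.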

[2] = Cell Viability - HUV-EC-C (AID 542); conditions: HUV-EC-C endothelial cell viability, qHTS; series mostly up to 92.2 µM;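 further: cells exposed to compound for 40 hours; on the % scale 0 is the no-effect control and ±100 the full control effect; nearly all actives have a fitted effect of over 35% in size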
In short: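 CellTiter-Glo luminescence measured ATP loss in HUV-EC-C cells (1000/well) after 40 hr compound exposure at 37 °C, in complete culture medium. Concentration-response data were Hill-fitted to give AC50.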

[3] = Cellular Toxicity (caspase-3) HepG2 (AID 654); conditions: HepG2 caspase-3 activation, luminescence; series mostly up to 92.2 µM;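 further: cells exposed to compound for 16 hours before reading; 0% = DMSO alone and 100% = caspase signal from 100 µM tamoxifen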
In short: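 Caspase 3/7 activation is measured as a luminescence increase (aminoluciferin substrate) after 16 h compound exposure of human hepatocarcinoma HepG2 cells. AC50 values are Hill fits, scaled between DMSO baseline and 100 uM tamoxifen stimulation.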

[4] = Cellular Toxicity (caspase-3) HUV-EC-C (AID 656); conditions: HUV-EC-C cells, caspase-3 activation (apoptosis); series mostly up to 92.2 µM
In short: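 Concentration-dependent caspase 3/7 induction was assessed in HUV-EC-C cells exposed for 16 hours. Data scaled between DMSO and tamoxifen (100 uM) controls.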

[5] = Cellular Toxicity (caspase-3) MRC-5 (AID 659); conditions: MRC-5 cells, luminescence, normalized: DMSO 0%, 10 µM staurosporine 100%; series mostly up to 91.7 µM
In short: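 MRC-5 fibroblasts, 1500/well; 16 h cpd, 37 °C; Caspase-Glo 3/7, 1 h RT; lumi read. Norm: DMSO = 0%, 10 uM staurosporine = 100%. Hill-fit AC50 from qHTS conc-response.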

[6] = Cellular Toxicity (caspase-3) SK-N-SH (AID 661); conditions: SK-N-SH caspase-3 activation, qHTS, DMSO as zero, staurosporine as full; series mostly up to 91.7 µM
In short: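 Caspase 3/7 activation was read by luminogenic substrate cleavage after 16 hour treatment of SK-N-SH cells. Signal was scaled between DMSO and 10 uM staurosporine, and concentration-response data were fitted with the Hill equation for AC50.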

[7] = Cellular Toxicity (caspase-3) Hek293 (AID 664); conditions: HEK293 caspase-3 activation, DMSO = 0%, 100 µM tamoxifen = 100%; at 92.2 µM (top of the series);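 further: cells exposed to compound for 16 h at 37 °C before readout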
In short: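 Concentration-response qHTS: caspase 3/7 activation measured by luminescent aminoluciferin substrate cleavage after 16 h compound exposure of Hek 293 cells. AC50 from Hill equation, with DMSO as basal and 100 uM tamoxifen as 100%.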

[8] = Cellular Toxicity (caspase-3) N2a (AID 665); conditions: N2a cells, luminescence, normalized: DMSO 0%, 10 µM staurosporine 100%; series mostly up to 92.2 µM;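 further: compound exposure lasted 16 h at 37 °C before readout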
In short: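 Caspase-3/7 activation measured as luminescence from Caspase-Glo reagent (1 h, room temperature) after 16 h compound exposure of mouse N2a cells. AC50 values from Hill-equation concentration-response, scaled between DMSO and 10 uM staurosporine.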

[9] = Cellular Toxicity (caspase-3) NIH 3T3 (AID 666); conditions: NIH 3T3 caspase-3 activation, apoptosis/toxicity, 0% DMSO, 100% is 100 µM tamoxifen; series mostly up to 92.2 µM;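 further: 0% = DMSO basal and 100% = 100 µM tamoxifen stimulation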
In short: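 Caspase-Glo 3/7 luminescence reported caspase activation in 1000 NIH 3T3 cells/well after 16 h compound exposure at 37 C. DMSO set basal and 100 uM tamoxifen set 100% stimulation; concentration-response modeled with the Hill equation for AC50.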

[10] = Cellular Toxicity (caspase-3) Renal Proximal Tubule (AID 667); conditions: renal proximal tubule cells, primary cells freshly taken from rat; Potency: caspase-3 activation; series mostly up to 91.7 µM;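 further: cells exposed to compound for 16 hours at 37 °C before detection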
In short: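 Caspase-Glo 3/7 read-out, rat primary kidney proximal tubule cells. Compound exposure 16 h, 37 °C; detection after 1 h at RT. Activity scaled to DMSO and 10 uM staurosporine.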

[11] = MultiTox-Fluor Cytotoxicity Assay - LYMP1-001 - Dead Cells (AID 946); conditions: LYMP1-001 lymphoblastoid cells, dead-cell protease fluorescence; series mostly up to 92.2 µM;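 further: 0% = DMSO and 100% = tetraoctylammonium bromide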
In short: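 LYMP1-001 lymphoblastoid cells (2500/well) treated 16 h at 37 C. Dead-cell protease cleavage of bis-AAF-R110 read at Ex/Em 485/520. Normalized to DMSO and 15 uM tetraoctylammonium bromide; AC50 from Hill fits.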

[12] = MultiTox-Fluor Cytotoxicity Assay - LYMP1-003 - Dead Cells (AID 961); conditions: LYMP1-003 lymphoblastoid cells, dead-cell protease fluorescence; series mostly up to 92.2 µM;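 further: 0% = DMSO and 100% = tetraoctylammonium bromide; nearly all actives have a fitted effect of over 70% in size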
In short: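 LYMP1-003 human lymphoblastoid cells (2500/well) exposed to compound 16 h at 37 C in complete medium; dead-cell protease read with bis-AAF-R110 fluorescence (Ex/Em 485/520) after 60 min at room temperature. Normalized to DMSO and 15 uM tetraoctylammonium bromide; AC50 from Hill fit.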

[13] = MultiTox-Fluor Cytotoxicity Assay - LYMP1-003 - Live Cells (AID 962); conditions: LYMP1-003 lymphoblastoid cells, MultiTox-Fluor live-cell protease fluorescence; series mostly up to 92.2 µM;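 further: 0% = DMSO only and full loss = 92 µM tetraoctylammonium bromide; cytotoxic hits lower the live-cell protease signal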
In short: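 Live-cell protease activity (GF-AFC substrate, 405/510 nm, 60 min at room temperature) after 16 h, 37 C compound exposure of human lymphoblastoid LYMP1-003 cells; concentration-response fitted to the Hill equation for AC50.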

[14] = Cell Viability - LYMP1-003 - Assay at 24 hr (AID 963); conditions: LYMP1-003 lymphoblastoid cell viability; series mostly up to 92.2 µM;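 further: plate controls were DMSO only for no effect and tetraoctylammonium bromide positive control for full effect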
In short: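 Concentration-response qHTS: ATP loss measured by CellTiter-Glo luminescence after 24 h compound exposure at 37 C. Cells were LYMP1-003 human lymphoblastoid, 2500 per well. AC50 derived via standard Hill equation modeling.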

[15] = Cell Viability - LYMP1-002 - Assay at 24 hr (AID 993); conditions: LYMP1-002 lymphoblastoid cells viability; series mostly up to 92.2 µM; further: on the % scale 0 is the no-effect control and ±100 the full control effect
In short: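 qHTS cytotoxicity at 24 h: CellTiter-Glo ATP luminescence in lymphoblastoid line LYMP1-002 incubated with compound at 37 °C. Concentration-response modeled with the Hill equation for AC50; tetraoctylammonium bromide served as positive control.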

[16] = qHTS Assay for Identification of Small Molecule Inducers of Hypoxia Response (AID 2120; active means well fitted curve in the direction sought with a large enough effect in the signal ratio, with a control signal flat, not every such curve was filed as active; the % refers to the signal ratio; further: 0% is about no effect); conditions: hypoxia response reporter cells, beta-lactamase ratio readout; series mostly up to 104 µM
In short: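 Reporter induction read as the CCF4 blue/green (460nm/530nm) emission ratio after 2.5 h dye loading at room temperature. ME-180 HRE-beta-lactamase cells received titrated compounds for 17 h at 37 degrees Celsius; AC50 values derived.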

[17] = molecular target: Peroxisome proliferator-activated receptor alpha (Homo sapiens) (UniProt Q07869); test: qHTS assay for small molecule agonists of the peroxisome proliferator-activated receptor alpha (PPARalpha) signaling pathway (AID 651778); conditions: PathHunter PPARalpha complementation, chemiluminescence, 6 h; max response: active compounds read high; further: % of control where 0% means no effect
In short: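 Enzyme-fragment complementation assay in which ligand-bound PPARalpha translocates and forms an active enzyme that generates chemiluminescence. Cells were plated overnight, exposed to compound for 6 hr at 37 C, and then given detection reagent for 60 min at room temperature.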

[18] = qHTS assay for small molecule agonists of the antioxidant response element (ARE) signaling pathway measured by Nrf2-dependant transcriptional activity - cell viability counter screen (AID 720653; active means well fitted curve in the direction sought with a large enough effect in the repeat runs; an effect the other way counts as inactive or inconclusive; further: on the % scale 0 is the no-effect control and ±100 the full control effect); conditions: ARE-bla HepG2 viability, CellTiter-Glo ATP luminescence, 16 h; max response: active compounds read low
In short: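 ARE-bla HepG2 cells treated with compounds for 16 h at 37C; this counter screen measures viability as intracellular ATP by CellTiter-Glo luminescence after 30 min at room temperature.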

[19] = qHTS assay for cell viability of HEK293 cells (AID 743288); conditions: ATP luminescence (CellTiter-Glo), 18 h; max response: active compounds read low; further: on the % scale 0 is the no-effect control and ±100 the full control effect; nearly all actives have a fitted effect of over 50% in size
In short: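 HEK293, 18 h, 37 C, ATP luminescence. Cells at 2,000/well were allowed at least 5 h to settle before dosing; CellTiter-Glo developed 30 min at RT.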

[20] = qHTS assay for cell viability of the p53RE-bla HCT-116 cell line (AID 743292); conditions: p53RE-bla HCT-116 viability, ATP luminescence, 16 h; series mostly up to 95 µM; further: on the % scale 0 is the no-effect control and ±100 the full control effect; nearly all actives have a fitted effect of over 55% in size
In short: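 ATP-based luminescence, 16 h compound exposure at 37 C, p53RE-bla HCT-116 cells at 4,000/well.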

Peroxisome proliferator-activated receptor alpha (Homo sapiens), sequence (Q07869 whole entry, looked up, the tested form may be a part): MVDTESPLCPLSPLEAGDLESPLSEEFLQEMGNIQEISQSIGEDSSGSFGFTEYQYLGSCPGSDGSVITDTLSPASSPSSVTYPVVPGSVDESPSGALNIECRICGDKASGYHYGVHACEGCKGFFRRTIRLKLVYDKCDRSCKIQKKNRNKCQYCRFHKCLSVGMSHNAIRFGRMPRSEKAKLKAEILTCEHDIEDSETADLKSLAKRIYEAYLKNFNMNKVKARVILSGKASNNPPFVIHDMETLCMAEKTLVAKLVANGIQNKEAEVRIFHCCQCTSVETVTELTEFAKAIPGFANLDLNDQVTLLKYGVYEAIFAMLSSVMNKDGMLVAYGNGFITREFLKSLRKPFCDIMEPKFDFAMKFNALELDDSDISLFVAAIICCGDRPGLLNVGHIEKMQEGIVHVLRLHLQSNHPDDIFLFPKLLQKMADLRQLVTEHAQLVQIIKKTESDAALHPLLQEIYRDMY

Cc1cc(=O)oc2cc(O)cc(O)c12
inactive: Potency [1] > 92 µM | Potency [2] | Potency [3] | Potency [4] | outcome [5] | outcome [6] | caspase-3 activation [7] -0.488% | outcome [8] | outcome [9] | Potency [10] | Potency [11] | Potency [12] | Potency [13] | Potency [14] | Potency [15] | Potency [16] | max response [17] 0.255% | max response [18] 0.736% | max response [19] -8.02% | Potency [20]

Brc1cc(Oc2cc(Br)c(Br)c(Br)c2Br)c(Br)c(Br)c1Br
inactive: Potency [1] > 92 µM | Potency [2] | Potency [3] | Potency [4] | outcome [5] | outcome [6] | caspase-3 activation [7] 0.395% | outcome [8] | outcome [9] | Potency [10] | Potency [11] | Potency [12] | Potency [13] | Potency [14] | Potency [15] | Potency [16] | max response [17] -7.16% and 0.47% | max response [18] 3.78% and -22.3% | max response [19] -20.8% and -10.9% | Potency [20]

c1ccc(SCCSc2ccccc2)cc1
inactive: Potency [1] > 92 µM | Potency [2] | Potency [3] | Potency [4] | outcome [5] | outcome [6] | caspase-3 activation [7] 0.456% | outcome [8] | outcome [9] | Potency [10] | Potency [11] | Potency [12] | Potency [13] | Potency [14] | Potency [15] | Potency [16] | max response [17] 2.97% | max response [18] 1.28% | max response [19] 3.66% | Potency [20]

CC(=O)OC(C(=O)c1ccccc1)c1ccccc1 (centres undefined)
inactive: Potency [1] > 92 µM | Potency [2] | Potency [3] | Potency [4] | outcome [5] | outcome [6] | caspase-3 activation [7] -0.138% | outcome [8] | outcome [9] | Potency [10] | Potency [11] | Potency [12] | Potency [13] | Potency [14] | Potency [15] | Potency [16] | max response [17] -5.41% | max response [18] -8.03% | max response [19] -11.3% | Potency [20]

O=C(OCC1CO1)C1CCCCC1C(=O)OCC1CO1 (centres undefined)
inactive: Potency [1] > 92 µM | Potency [2] | Potency [3] | Potency [4] | outcome [5] | outcome [6] | caspase-3 activation [7] 4.8% | outcome [8] | outcome [9] | Potency [10] | Potency [11] | Potency [13] | Potency [14] | Potency [15] | Potency [16] | max response [17] 11.4% | max response [18] 4.68% | max response [19] -26.2% | Potency [20]

O=[N+]([O-])c1ccccc1Nc1ccccc1
inactive: Potency [1] > 92 µM | Potency [2] | Potency [3] | Potency [4] | outcome [5] | outcome [6] | caspase-3 activation [7] -0.0405% | outcome [8] | outcome [9] | Potency [10] | Potency [11] | Potency [12] | Potency [13] | Potency [14] | Potency [15] | Potency [16] | max response [17] -0.358% | max response [18] -2.68% | max response [19] -4.25% | Potency [20]
